# About 83,000 compounds went through this panel and 20% of them were active in at least one assay; those are over-represented in the sample as a whole.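 Compound tested at a single concentration for 48 hours in 96-well plates; a percent growth value below 10 was scored as active.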 A number with no mark means an inactive call. Activity calls are given as the source filed them.
# Assays:
# Assay in all cases: NCI-60 one-dose screen, 48 h (100 = growth as untreated, 0 = no growth, -100 = all killed)
# Conditions in all cases: 10 µM unless noted
# HT29 colon = test system: HT29 colon
# SNB-75 CNS = test system: SNB-75 CNS
# SNB-19 CNS = test system: SNB-19 CNS
# U251 CNS = test system: U251 CNS
# PC-3 prostate = test system: PC-3 prostate
# SK-MEL-5 melanoma = test system: SK-MEL-5 melanoma
# UACC-62 melanoma = test system: UACC-62 melanoma
# LOX IMVI melanoma = test system: LOX IMVI melanoma
# SK-MEL-28 melanoma = test system: SK-MEL-28 melanoma
# SK-MEL-2 melanoma = test system: SK-MEL-2 melanoma
# EKVX NSCLC = test system: EKVX NSCLC
# SN12C renal = test system: SN12C renal
# UO-31 renal = test system: UO-31 renal
# TK-10 renal = test system: TK-10 renal
# ACHN renal = test system: ACHN renal
# CAKI-1 renal = test system: CAKI-1 renal
# A498 renal = test system: A498 renal
# CCRF-CEM leukemia = test system: CCRF-CEM leukemia
# MOLT-4 leukemia = test system: MOLT-4 leukemia
# SR leukemia = test system: SR leukemia
Structure (SMILES),growth (HT29 colon),growth (SNB-75 CNS),growth (SNB-19 CNS),growth (U251 CNS),growth (PC-3 prostate),growth (SK-MEL-5 melanoma),growth (UACC-62 melanoma),growth (LOX IMVI melanoma),growth (SK-MEL-28 melanoma),growth (SK-MEL-2 melanoma),growth (EKVX NSCLC),growth (SN12C renal),growth (UO-31 renal),growth (TK-10 renal),growth (ACHN renal),growth (CAKI-1 renal),growth (A498 renal),growth (CCRF-CEM leukemia),growth (MOLT-4 leukemia),growth (SR leukemia)
Nc1nc2ncc(CCNc3ccc(C(=O)NC(CCC(=O)O)C(=O)O)cc3)nc2c(=O)[nH]1 (stereo not drawn),109%,81.3%,111%,100%,106%,98.9%,99.6%,98.3%,125%,2.9% (active),119%,108%,70.7%,107%,103%,114%,95.8%,77.1%,145%,133%
CC(=O)Oc1ccc(C23c4ccccc4C2(OC(C)=O)c2cc(OC(C)=O)ccc23)cc1 (stereo not drawn),111%,54%,65.9%,9.83% (active),30.9%,88.8%,77.8%,48.2%,124%,97.9%,69.4%,81.7%,11%,63.9%,29.4%,85.2%,114%,41.8%,67.6%,-2.28% (active)
Oc1[nH]c2ccccc2c1/C=c1/ccc2c(c1)N=C(c1cc(F)cc(F)c1)N=2,57.6%,51.6%,67.9%,53%,26.2%,69.5%,58.2%,52%,77.4%,41.2%,70.7%,68.2%,60.2%,114%,50.9%,52.1%,60.5%,-3.33% (active),21%,19.9%
COc1ccc(-n2nc3c(c2-c2ccc(OC)c(OC)c2)-c2oncc2CC3)cc1,80%,94.2%,96.9%,85.3%,88.3%,81.8%,73.3%,58.1%,75.1%,92.8%,92.6%,88.4%,79.1%,103%,55.7%,80.6%,83.5%,50.4%,72.6%,–
Cc1nn(-c2ccc(Cl)cc2)c2nc3c(nc12)c(=O)oc1ccccc13,99.7%,92.1%,100%,93.9%,106%,114%,102%,101%,110%,107%,108%,101%,101%,107%,99.8%,98.3%,95%,–,–,–
c1ccc(Nc2nnc(-c3cc(-c4cccnc4)n(-c4ccccc4)n3)s2)cc1,3.7% (active),102%,102%,69.5%,82.4%,69.9%,84.1%,69.8%,106%,96.5%,83%,87.7%,56.9%,88.6%,81.7%,46.4%,74.4%,72.6%,56.5%,67.1%
COc1cc2cn3c4ccc(O)cc4nc(N)c3c2cc1OC,24.3%,2.21% (active),20.5%,4.61% (active),35.8%,-54.9% (active),-59.4% (active),-40.5% (active),39%,21.2%,48.7%,18.6%,1.49% (active),50.4%,-3.69% (active),-4.04% (active),-14.4% (active),21.1%,8.22% (active),–
O=C(COC(=O)[C@H](C[Se][Se]C[C@H](NC(=O)c1ccc(Br)cc1F)C(=O)OCC(=O)c1ccc(F)cc1)NC(=O)c1ccc(Br)cc1F)c1ccc(F)cc1,3.66% (active),-100% (active),-86.3% (active),-100% (active),-51.6% (active),-18.8% (active),-4.12% (active),-83% (active),-90.6% (active),-58.9% (active),-69.9% (active),-100% (active),-100% (active),-97.6% (active),-75.7% (active),-91.4% (active),-2.67% (active),-56.2% (active),-30% (active),-39.3% (active)
O=C1NC(=O)/C(=C\c2ccccc2)C2=C1CCCC2,104%,102%,88%,2.63% (active),20.3%,-78.7% (active),30%,-58.4% (active),36.3%,-74.2% (active),95%,-64.7% (active),-46.7% (active),0.712% (active),15.7%,7.29% (active),101%,35.8%,38.1%,–
CCS(=O)(=O)OCCCl,104%,70%,94.3%,92.1%,97.6%,103%,101%,98.5%,120%,83.7%,105%,102%,68.3%,97.7%,99.3%,104%,101%,84.7%,89.8%,137%
c1ccc(-c2nn[nH]n2)c(-c2ccc(CN3CCN(c4nsc5ccccc45)CC3)cc2)c1,58.6%,91.1%,98.3%,85.5%,84.7%,97.2%,91.4%,102%,113%,120%,106%,92.6%,103%,103%,98.7%,84%,85.1%,–,–,–
Cn1cc(-c2csc(-c3c[nH]c4ncccc34)n2)c2cc(Br)cnc21,50.6%,-28.8% (active),50.5%,3.32% (active),34.9%,35.8%,32.5%,20.5%,27.7%,78.2%,24.2%,4.21% (active),28.8%,-21.8% (active),29.6%,12.5%,71.7%,68%,76.2%,–
Cn1cc(-c2csc(-c3cn(C)c4ncccc34)n2)c2cc(F)cnc21,69.8%,75.2%,83.3%,82.4%,65%,60.6%,65.3%,72.4%,83.8%,98.7%,77.7%,88.9%,99.1%,104%,94.4%,66%,72.9%,67.4%,80.1%,–
O=C1Cc2cc(CCN3CCN(CCOCCO)CC3)c(Cl)cc2N1Cc1ccc(-c2ccccc2-c2nn[nH]n2)cc1,94.2%,82.6%,90.5%,94.1%,56.1%,100%,74.9%,89.7%,101%,81.1%,47.4%,86.1%,79.5%,111%,84.1%,61%,59.9%,–,–,–
Cc1nn(-c2ccccc2)c2nc3c(nc12)C(=O)CCC3,99%,98.2%,104%,102%,90%,88.3%,86.3%,90.3%,114%,90%,93.8%,90.1%,66.4%,104%,95.5%,101%,81.7%,–,–,–
COc1ccc2[nH]cc(/C=C3/C(=O)Nc4ccc(F)cc43)c2c1,79.1%,43.2%,88.2%,80.1%,76.4%,93.1%,73.5%,74.9%,96.2%,91.7%,77.2%,78.2%,73.1%,104%,68.4%,62.4%,76%,63.2%,61.6%,83.2%

# Source: PubChem BioAssay (NCI)
